Where “and” joins values, the source holds several entries; their conditions need not be identical. Identical values can stand only once. Hit rate of the full screen: of about 5,500 compounds, about 2,000 (36%) were called active. Roughly 18% stayed inconclusive and do not appear here. The list shows a part of the results. Unmarked numbers belong to inactive results. Cut-off read from the data, not from the text of the source: active = normalized growth mostly below about 0.91 (no sharp cut-off); inconclusive = no clear call, values can overlap the other calls; inactive = mostly above about 0.92.
Assay: chemical genetic growth profiling, strain panel (AID 1159580);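 note: tested at 20 µM; growth read once vehicle control cultures reached saturation at 30 °C; 1 = growth at the plate median or of vehicle wells; lower values mean less growth of the strain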
Conditions: S. cerevisiae deletion strains, growth OD

CC(=O)Oc1cccc2c1C(=O)c1c(OC(C)=O)cc(C(=O)O)cc1C2=O
normalized growth (locus YAL013W, strain DEP1, stronger effect = lower value): 1 | normalized growth (locus YAL021C, strain ccr4, stronger effect = lower value): 0.969 | normalized growth (locus YAL026C, strain drs2, stronger effect = lower value): 0.896 (active) | normalized growth (locus YAL030W, strain snc1, stronger effect = lower value): 0.93 | normalized growth (locus YBL061C, strain skt5, stronger effect = lower value): 0.915 (active) | normalized growth (locus YBR009C, strain hhf1, stronger effect = lower value): 0.919 | normalized growth (locus YBR021W, strain FUR4, stronger effect = lower value): 0.994 | normalized growth (locus YBR023C, strain chs3, stronger effect = lower value): 0.918 | normalized growth (locus YBR171W, strain sec66, stronger effect = lower value): 0.957 | normalized growth (locus YBR229C, strain ROT2, stronger effect = lower value): 1.01 | normalized growth (locus YBR231C, strain swc5, stronger effect = lower value): 0.874 (active) | normalized growth (locus YBR279W, strain paf1, stronger effect = lower value): 0.972 | normalized growth (locus YCL011C, strain gbp2, stronger effect = lower value): 0.923 | normalized growth (locus YCL016C, strain dcc1, stronger effect = lower value): 0.946 | normalized growth (locus YCL029C, strain bik1, stronger effect = lower value): 0.585 (active) | normalized growth (locus YCL061C, strain MRC1, stronger effect = lower value): 0.896 (active) | normalized growth (locus YCL069W, strain vba3, stronger effect = lower value): 0.951 | normalized growth (locus YCR088W, strain abp1, stronger effect = lower value): 0.929 | normalized growth (locus YDL005C, strain med2, stronger effect = lower value): 0.943 | normalized growth (locus YDL035C, strain GPR1, stronger effect = lower value): 1.01 | normalized growth (locus YDL040C, strain nat1, stronger effect = lower value): 0.961 | normalized growth (locus YDL074C, strain BRE1, stronger effect = lower value): 1.03 | normalized growth (locus YDL101C, strain DUN1, stronger effect = lower value): 1.01 | normalized growth (locus YDL134C, strain PPH21, stronger effect = lower value): 1.02 | normalized growth (locus YDL185W, strain tfp1, stronger effect = lower value): 0.993 | normalized growth (locus YDL192W, strain arf1, stronger effect = lower value): 0.175 (active) | normalized growth (locus YDR001C, strain nth1, stronger effect = lower value): 0.93 | normalized growth (locus YDR069C, strain doa4, stronger effect = lower value): 0.865 (active) | normalized growth (locus YDR101C, strain arx1, stronger effect = lower value): 0.438 (active) | normalized growth (locus YDR137W, strain rgp1, stronger effect = lower value): 0.97 | normalized growth (locus YDR150W, strain NUM1, stronger effect = lower value): 1 | normalized growth (locus YDR159W, strain sac3, stronger effect = lower value): 0.9 | normalized growth (locus YDR162C, strain NBP2, stronger effect = lower value): 0.99 | normalized growth (locus YDR195W, strain ref2): 0.991 | normalized growth (locus YDR297W, strain sur2, stronger effect = lower value): 0.913 (active) | normalized growth (locus YDR318W, strain mcm21, stronger effect = lower value): 0.32 (active) | normalized growth (locus YDR334W, strain swr1, stronger effect = lower value): 0.957 | normalized growth (locus YDR335W, strain msn5, stronger effect = lower value): 0.949 | normalized growth (locus YDR388W, stronger effect = lower value): 0.171 (active) | normalized growth (locus YDR392W, strain spt3, stronger effect = lower value): 0.84 | normalized growth (locus YDR502C, strain sam2, stronger effect = lower value): 0.341 (active) | normalized growth (locus YEL003W, strain gim4, stronger effect = lower value): 0.954 | normalized growth (locus YEL037C, strain rad23, stronger effect = lower value): 0.962 | normalized growth (locus YEL061C, strain CIN8 (second series), stronger effect = lower value): 0.932 | normalized growth (locus YEL061C, strain CIN8, stronger effect = lower value): 0.992 | normalized growth (locus YER015W, strain faa2, stronger effect = lower value): 0.92 (active) | normalized growth (locus YER016W, strain bim1, stronger effect = lower value): 0.945 | normalized growth (locus YER110C, stronger effect = lower value): 0.643 (active) | normalized growth (locus YER111C, strain swi4, stronger effect = lower value): 0.963 | normalized growth (locus YER155C, strain BEM2 (second series), stronger effect = lower value): 0.858 (active) | normalized growth (locus YER155C, strain BEM2, stronger effect = lower value): 1.01 | normalized growth (locus YER167W, strain BCK2, stronger effect = lower value): 1 | normalized growth (locus YFR010W, strain ubp6, stronger effect = lower value): 0.943 | normalized growth (locus YGL078C, strain dbp3, stronger effect = lower value): 1 | normalized growth (locus YGL086W, strain mad1, stronger effect = lower value): 0.337 (active) | normalized growth (locus YGL167C, strain pmr1, stronger effect = lower value): 0.906 (active) | normalized growth (locus YGL173C, strain kem1, stronger effect = lower value): 0.929 | normalized growth (locus YGL227W, strain vid30, stronger effect = lower value): 0.962 | normalized growth (locus YGL240W, strain doc1, stronger effect = lower value): 0.832 (active) | normalized growth (locus YGL248W, strain PDE1, stronger effect = lower value): 1.01 | normalized growth (locus YGL253W, strain hxk2, stronger effect = lower value): 0.932 | normalized growth (locus YGR078C, strain PAC10, stronger effect = lower value): 1 | normalized growth (locus YGR135W, strain pre9, stronger effect = lower value): 0.3 (active) | normalized growth (locus YGR229C, strain SMI1, stronger effect = lower value): 1.02 | normalized growth (locus YGR252W, strain gcn5, stronger effect = lower value): 0.33 (active) | normalized growth (locus YHR013C, strain ard1, stronger effect = lower value): 0.991 | normalized growth (locus YHR027C, strain rpn1, stronger effect = lower value): 0.942 | normalized growth (locus YHR030C, strain SLT2, stronger effect = lower value): 0.999 and 0.943 | normalized growth (locus YHR079C, strain IRE1 (second series), stronger effect = lower value): 0.481 (active) | normalized growth (locus YHR079C, strain IRE1, stronger effect = lower value): 0.964 | normalized growth (locus YHR094C, strain hxt1, stronger effect = lower value): 0.476 (active) | normalized growth (locus YHR129C, strain ARP1, stronger effect = lower value): 1.01 | normalized growth (locus YHR142W, strain chs7, stronger effect = lower value): 0.939 | normalized growth (locus YHR200W, strain rpn10, stronger effect = lower value): 0.354 (active) | normalized growth (locus YIL066C, strain RNR3, stronger effect = lower value): 1.02 | normalized growth (locus YIL073C, strain SPO22, stronger effect = lower value): 0.995 | normalized growth (locus YIL125W, strain kgd1, stronger effect = lower value): 1 | normalized growth (locus YIR030C, strain dcg1, stronger effect = lower value): 0.456 (active) | normalized growth (locus YJL092W, strain hpr5, stronger effect = lower value): 0.916 (active) | normalized growth (locus YJL095W, strain BCK1 (second series), stronger effect = lower value): 0.909 (active) | normalized growth (locus YJL095W, strain BCK1, stronger effect = lower value): 0.994 and 0.953 | normalized growth (locus YJL115W, strain asf1, stronger effect = lower value): 0.939 | normalized growth (locus YJL129C, strain trk1, stronger effect = lower value): 1 | normalized growth (locus YJL134W, strain LCB3, stronger effect = lower value): 1.01 | normalized growth (locus YJL154C, strain vps35, stronger effect = lower value): 0.953 | normalized growth (locus YJL164C, strain tpk1, stronger effect = lower value): 0.875 (active) | normalized growth (locus YJL166W, strain qcr8, stronger effect = lower value): 0.871 (active) | normalized growth (locus YJL168C, strain set2, stronger effect = lower value): 0.545 (active) | normalized growth (locus YJL187C, strain SWE1 (second series), stronger effect = lower value): 1.01 | normalized growth (locus YJL187C, strain SWE1, stronger effect = lower value): 0.931 | normalized growth (locus YJR043C, strain POL32, stronger effect = lower value): 0.998 | normalized growth (locus YJR066W, strain TOR1, stronger effect = lower value): 0.902

Reference: PubChem BioAssay AID1159580 (chemical genetic matrix, 2015)
